Measurements published in paper PMC4336329 (PLoS ONE, 2015).
Hit rate of the full screen: of about 310,000 compounds, about 2,200 (0.71%) showed an effect of 50% or more. Effects have a minus sign here. Shown is part of a subset that was picked to be rich in strong results.

These compounds were tested against human ether-à-go-go-related gene (hERG) potassium channel (human, UniProt Q12809) (assay: primary screen, population patch clamp on CHO cells stably expressing hERG; higher = less effect of the substance).
Chain of human ether-à-go-go-related gene (hERG) potassium channel (Q12809 whole entry, looked up): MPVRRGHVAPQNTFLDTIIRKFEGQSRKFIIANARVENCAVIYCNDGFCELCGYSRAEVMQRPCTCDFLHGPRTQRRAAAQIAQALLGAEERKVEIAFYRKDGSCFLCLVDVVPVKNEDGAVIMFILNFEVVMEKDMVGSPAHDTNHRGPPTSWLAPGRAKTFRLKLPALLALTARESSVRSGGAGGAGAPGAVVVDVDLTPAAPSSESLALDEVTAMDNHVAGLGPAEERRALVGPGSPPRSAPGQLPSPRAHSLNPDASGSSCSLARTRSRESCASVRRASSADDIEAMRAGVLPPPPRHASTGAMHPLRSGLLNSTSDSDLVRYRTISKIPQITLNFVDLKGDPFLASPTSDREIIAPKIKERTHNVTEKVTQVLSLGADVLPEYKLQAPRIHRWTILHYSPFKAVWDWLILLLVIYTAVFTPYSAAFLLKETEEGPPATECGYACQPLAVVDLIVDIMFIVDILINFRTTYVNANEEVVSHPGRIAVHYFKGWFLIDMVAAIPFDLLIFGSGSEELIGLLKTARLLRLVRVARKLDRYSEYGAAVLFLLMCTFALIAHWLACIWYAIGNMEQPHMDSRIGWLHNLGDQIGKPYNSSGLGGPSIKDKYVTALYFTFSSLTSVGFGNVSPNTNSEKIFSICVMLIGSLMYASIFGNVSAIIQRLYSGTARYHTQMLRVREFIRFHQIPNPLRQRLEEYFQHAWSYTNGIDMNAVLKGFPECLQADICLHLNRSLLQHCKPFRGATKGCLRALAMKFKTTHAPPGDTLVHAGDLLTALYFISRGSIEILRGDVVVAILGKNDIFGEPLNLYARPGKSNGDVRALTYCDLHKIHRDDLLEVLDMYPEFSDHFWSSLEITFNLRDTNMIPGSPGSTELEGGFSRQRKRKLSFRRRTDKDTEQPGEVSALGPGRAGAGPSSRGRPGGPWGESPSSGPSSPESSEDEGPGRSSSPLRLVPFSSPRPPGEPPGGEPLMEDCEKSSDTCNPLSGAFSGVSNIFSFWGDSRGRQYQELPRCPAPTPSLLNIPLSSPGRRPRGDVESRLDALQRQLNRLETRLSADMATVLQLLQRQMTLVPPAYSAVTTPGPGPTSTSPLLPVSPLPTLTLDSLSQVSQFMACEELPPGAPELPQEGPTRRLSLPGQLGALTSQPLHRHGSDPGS

Row | SMILES | hERG current change (%, negative = inhibition) at 1uM
1 | COc1cc(NC(=O)CN(C)C2CCCCC2)c(C)cc1[N+](=O)[O-] | 6.09%
2 | COc1ccc(S(=O)(=O)N(C)C)cc1NC(=O)CCCSc1ccccc1 | -5.8%
3 | CN(C)c1ccc(NS(=O)(=O)c2ccc(Cl)cc2)cc1 | 6.28%
4 | CN1C(CC(O)c2ccccc2)CCCC1CC(O)c1ccccc1.Cl (stereo not drawn) | -46.3%
5 | Cc1ccc(C(=O)N/C(=C/c2cccs2)C(=O)N2CCCCC2)cc1 | 10.6%
6 | O=C(Nc1cccc(F)c1)N1CCN(C/C=C/c2ccccc2)CC1 | -19.1%
7 | Cc1ccc(C(=O)N2CCN(c3ccc([N+](=O)[O-])cc3-n3cccc3)CC2)cc1 | -16.4%
8 | COc1ccc(Cc2noc(CN3CCCN(C4Cc5ccccc5C4)CC3)n2)cc1OC | -44.4%
9 | Cc1nc(-c2nnc(SCC(=O)Nc3cc(Cl)cc(Cl)c3)n2C)cs1 | 10.6%
10 | CC(=O)Nc1ccc(NC2CCCCC2NS(=O)(=O)c2ccc(Cl)cc2)cc1 (stereo not drawn) | 12%
11 | C=Cc1ccc(COC(=O)c2cn(CC)c3nc(C)ccc3c2=O)cc1 | -21%
12 | COc1ccccc1N1CCN(CC(=O)c2ccc(F)cc2)CC1.Cl | 16.7%
13 | Cc1c(C(=O)N2CCC(Cc3ccccc3)CC2)sc2ncnc(N3CCC(C)CC3)c12 | 9.72%
14 | CC1(C)Cc2c(c(=S)nc(-c3ccccc3)n2CCN2CCOCC2)CO1 | 6.74%
15 | O=C(N1CCOCC1)N1c2ccccc2CC(N2CCOCC2)c2ccccc21 (stereo not drawn) | 17%
16 | Cl.NS(=O)(=O)c1ccc(CCNCc2cc(Cl)ccc2OCc2ccccc2)cc1 | -59.3%
17 | O=C(Cn1nc(C(F)F)cc1C1CC1)NCCC1=CCCCC1 | 9.48%
18 | O=c1c2c3c(sc2n(CCN2CCCC2)c(=O)n1Cc1ccco1)CCCCC3 | -67%
19 | O=C(Cc1cccc(NC(=O)C2CCCN(C(=O)C3CCC3)C2)c1)Nc1cccc(C(=O)N2CCCC2)c1 (stereo not drawn) | 9.32%
20 | COC(=O)c1c(NC(=O)c2nn(C)cc2Cl)sc2c1CCCC2 | 19.3%

Row | SMILES | hERG current change (%, negative = inhibition) at 1uM
21 | Cc1cccc(NC(=O)CNC(=O)COc2cc(F)ccc2[N+](=O)[O-])c1C | 15.4%
22 | COC(=O)Nc1ccc(S(=O)(=O)N2CCCC(C(=O)N3CCN(C)CC3)C2)cc1 (stereo not drawn) | 7.31%
23 | CCCNC(=O)c1cc(S(=O)(=O)N2CCCCC2)ccc1N1CCOCC1 | -9.91%
24 | CCOC(=O)C1(CCc2ccccc2)CCN(Cc2ccn[nH]2)CC1 | -43.8%
25 | Cc1nc(SC2CCOC2=O)c2c(C)c(C)sc2n1 (stereo not drawn) | 4.94%
26 | Cc1ccc(C(=O)N/C(=C/c2cccs2)C(=O)N2CCCCCC2)cc1 | -13.9%
27 | O=C(/C=C/c1ccccc1Cl)N1CCN(c2ncccn2)CC1 | 7.12%
28 | Cl.O=C(O)CN1C2=NCCCN2c2ccccc21 | 15.8%
29 | Cc1cc(C(=O)N2CCN(c3ccc([N+](=O)[O-])cc3)CC2)no1 | -36%
30 | Cc1ccc2nc3c(cc(C(=O)NCCN4CCOCC4)c(=N)n3CCCN3CCOCC3)c(=O)n2c1 | 5.89%
31 | O=C(NC1CC2CCCC(C1)N2Cc1ccc(F)cc1)c1ccc(F)cc1 (stereo not drawn) | -38.3%
32 | COc1ccc(OC)c(C(=O)CSc2nnc(Cc3cccs3)n2CCc2ccccc2)c1 | -6.84%
33 | CCOC(=O)C1CCN(c2c(N3CCN(Cc4ccccc4)CC3)c(=O)c2=O)CC1 | -66.6%
34 | O=C(Cc1csc(-c2ccccc2)n1)NCc1ccc(F)cc1 | 4.14%
35 | COc1ccc(C(=O)Nc2ccccc2NC(=O)c2ccco2)cc1OC | -9.39%
36 | COc1ccc(C(=O)NC2CC2)cc1OC1CCN(Cc2cnn(C)c2)CC1 | 6.61%
37 | O=C(NCCCCCCNC(=O)NCc1ccco1)NCc1ccco1 | 6.09%
38 | O=C(NCCCN1CCN(c2ccccc2F)CC1)Nc1ccc(F)cc1 | -47.6%
39 | O=C(CN1CCN(c2ccc(Cl)cc2)CC1)Nc1ccc(F)c(F)c1 | -1.8%
40 | COc1cccc2sc(N(CCCN(C)C)C(=O)COc3ccc(Cl)cc3)nc12.Cl | -68.9%

Row | SMILES | hERG current change (%, negative = inhibition) at 1uM
41 | CCCOc1ccc(CSC2=NCCN2)cc1[N+](=O)[O-] | -53.5%
42 | Cc1nc2ccccn2c1C(=O)N=Nc1c(O)[nH]c2ccccc12 | 13.2%
43 | O=C(Nc1ccc2c(c1)OCO2)C1CCN(C(=O)c2ccc(Br)cc2)CC1 | -42.3%
44 | CCN1CCCC1Cn1cnc2c([nH]c3cc(OC)ccc32)c1=O (stereo not drawn) | -53.5%
45 | CCOC(=O)C1CCN(C2CC(=O)N(c3ccc(OCC)cc3)C2=O)CC1 (stereo not drawn) | 2.22%
46 | COc1ccc(CC(=O)NNS(=O)(=O)c2ccc([N+](=O)[O-])cc2)cc1OC | 16%
47 | N=c1c(C(=O)NC2CCCC2)cc2c(=O)n3ccccc3nc2n1CCN1CCOCC1 | -94.2%
48 | COc1ccccc1CCNCc1ccc(OC)c(OCc2ccccc2)c1 | -29.4%
49 | Clc1ccc2[nH]c3c(NCC4CCCO4)ncnc3c2c1 (stereo not drawn) | -3.05%
50 | CCc1ccc(-c2cc(C)no2)cc1S(=O)(=O)N1CCN(C(=O)c2ccco2)CC1 | -4.73%
51 | Cc1cccn2c(=O)c3cc(C(=O)NC4CCCC4)c(=N)n(C4CCCC4)c3nc12 | -87%
52 | CC1CCC(C(C)C)C(OC(=O)C[n+]2cc(-c3ccc(Cl)cc3)n3c2CCCCC3)C1.[Cl-] (stereo not drawn) | -19.9%
53 | CCCCNC(=O)N1CCOCCOCCN(C(=O)NCCCC)CCOCCOCC1 | 7.75%
54 | Cc1ccc(C[n+]2c(-c3ccc(C)cc3)cc(-c3ccc(C)cc3)cc2-c2ccc(C)cc2)cc1.[O-][Cl+3]([O-])([O-])[O-] | -61.7%
55 | COc1ccccc1N1CCc2c(C)nc3c(OC)cccc3c21 | -23.1%
56 | O=C(CN(Cc1ccccc1)S(=O)(=O)c1ccc(Cl)cc1)NCC1CCCO1 (stereo not drawn) | 3.41%
57 | CCOC(=O)c1cnc2ccccc2c1NCCc1ccc(OC)c(OC)c1 | -72%
58 | C=CCn1c(=O)c(C(=O)Nc2ccc(C)cc2)c(O)c2ccccc21 | 15.6%
59 | CCCc1ccc(-c2cc(C(=O)NCCc3ccc(S(N)(=O)=O)cc3)c3ccccc3n2)cc1 | 16.3%
60 | Clc1ccc2nc(C3CCN(Cc4ccccc4)CC3)[nH]c2c1 | -73.7%
